# Measurements from PubChem BioAssay (Tox21).
# Several values for one entry are separate records, joined by “and”; a condition that tells them apart may be missing. Equal entries are not always repeated. A number with no mark means an inactive call. Inconclusive results are not listed. Entries that show only a call come without a potency. Activity calls are given as the source filed them. The call rests on the fitted dose curve; in most records, active means well fitted curve in the direction sought with a large enough effect in the repeat runs; inconclusive means weak or mixed curves; inactive means no such curve, though single readings can be large; an effect the other way counts as inactive or inconclusive.
# Legend:
# [1] = Caspase-3/7 induction in CHO-K1 cells by small molecules, qHTS cell viability counter screen (AID 1346979); further: nearly all actives have a fitted effect of over 35% in size
# Procedure, shortened: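 Cells (CHO-K1, wild type) are plated at 1,500 per well and incubated 5hr. Test compounds in DMSO are then pinned in, followed by 16hr at 37C and 5% CO2. Viability is read by CellTiter-Fluor fluorescence after 1hr.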
# [2] = Caspase-3/7 induction in CHO-K1 cells by small molecules, qHTS assay (AID 1346980); further: nearly all actives have a fitted effect of over 15% in size
# Procedure, shortened: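 Wild-type CHO-K1 cells exposed to compounds for 17hr at 37 C, 5% CO2. Caspase-3/7 activity then measured by Caspase-Glo 3/7 luminescence after 30min at room temperature.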
# [3] = Caspase-3/7 induction in HepG2 cells by small molecules, qHTS cell viability counter screen (AID 1346981); further: series mostly up to about 92 µM; nearly all actives have a fitted effect of over 30% in size
# Procedure, shortened: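 Counter screen for cytotoxicity: HepG2 exposed 16 hr to compounds, then CellTiter-Fluor viability signal (fluorescence, 1 hr reagent incubation).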
# [4] = biological target: Nuclear receptor subfamily 1 group I member 2 (Homo sapiens) (UniProt O75469); assay: Human pregnane X receptor (PXR) small molecule agonists, qHTS assay (AID 1346982); further: nearly all actives have a fitted effect of over 35% in size
# Procedure, shortened: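 Luminescence (ONE-Glo, 30 min RT) after 24 hr compound exposure of PXR-Luc HepG2 cells; cells rested 5 hr post-plating in 5% charcoal-stripped FBS medium.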
# [5] = biological target: Nuclear receptor subfamily 1 group I member 2 (Rattus norvegicus) (UniProt Q9R1A7); assay: Rat pregnane X receptor (rPXR) activation by small molecules, qHTS assay (AID 1346983); settings: rPXR luciferase reporter cells, One-Glo luminescence, 24 h; max activation: active compounds read high; further: nearly all actives have a fitted effect of over 20% in size
# Procedure, shortened: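 Cell-based rPXR activation assay: rPXR cells, 2,000 per well, rested 5hr at 37 C, then exposed to compounds in DMSO for 24 hr at 37 C. Luciferase activity read by One-Glo luminescence after 30 min at room temperature.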
# [6] = biological target: Nuclear receptor subfamily 1 group I member 2 (Homo sapiens) (UniProt O75469); assay: CYP3A4 induction through human pregnane X receptor (PXR) by small molecules, qHTS assay (AID 1346984); further: nearly all actives have a fitted effect of over 40% in size; further: potency means the concentration at half of the fitted maximal effect
# Procedure, shortened: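 DPX-2 reporter cells; 24h cpd, 37C; Luciferin-IPA 3uM final x3h; One-Glo 30 min RT; lumi read.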
# [7] = biological target: Nuclear receptor subfamily 1 group I member 2 (Homo sapiens) (UniProt O75469); assay: Human pregnane X receptor (PXR) activation by small molecules, qHTS assay (AID 1346985); further: nearly all actives have a fitted effect of over 40% in size
# Procedure, shortened: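 DPX-2 cells (HepG2 co-transfected with a PXR response element and a CYP3A4-promoter luciferase construct) were seeded at 2,000 per well, rested 5 hr at 37C, then exposed to DMSO-dissolved compounds for 24 hr. Activation was read as luciferase luminescence.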
# [8] = biological target: Cytochrome P450 2D6 (Homo sapiens) (UniProt P10635); assay: Cytochrome P450 Family 2 Subfamily D Member 6 (CYP2D6) small molecule antagonists: luciferase reporter qHTS assay (AID 1671196); further: nearly all actives have a fitted effect of over 50% in size; further: potency means the concentration at half of the fitted maximal effect; on activity change, negative = inhibition: series mostly up to about 120 µM
# Procedure, shortened: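 Inhibition of CYP2D6 was gauged by loss of luminescence, since light produced tracks the luciferin generated from a proluciferin substrate. A 10 min room-temperature preincubation preceded 1 h NADPH-supported turnover.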
# [9] = biological target: Cytochrome P450 2C19 (Homo sapiens) (UniProt P33261); assay: Cytochrome P450 Family 2 Subfamily C Member 19 (CYP2C19) small molecule antagonists: luciferase reporter qHTS assay (AID 1671197); further: nearly all actives have a fitted effect of over 65% in size; further: potency means the concentration at half of the fitted maximal effect; on activity change, negative = inhibition: series mostly up to about 120 µM
# Procedure, shortened: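 First, compounds are pinned into enzyme-substrate mix and held 10 min at room temperature. Second, NADPH regeneration solution is added and plates incubate 1 h at 37C. Third, detection reagent is added and luminescence read after 20 min.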
# [10] = biological target: Cytochrome P450 2C9 (Homo sapiens) (UniProt P11712); assay: Cytochrome P450 Family 2 Subfamily C Member 9 (CYP2C9) small molecule antagonists: luciferase reporter qHTS assay (AID 1671198); further: series mostly up to about 120 µM; nearly all actives have a fitted effect of over 50% in size
# Procedure, shortened: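 P450-Glo proluciferin substrate with CYP2C9 enzyme; 10 min RT preincubation, then NADPH regeneration 1 h at 37C; luciferin detection reagent 20 min RT, luminescence in relative luminescence units.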
# Cytochrome P450 2C19 (Homo sapiens), sequence (P33261 whole entry, looked up): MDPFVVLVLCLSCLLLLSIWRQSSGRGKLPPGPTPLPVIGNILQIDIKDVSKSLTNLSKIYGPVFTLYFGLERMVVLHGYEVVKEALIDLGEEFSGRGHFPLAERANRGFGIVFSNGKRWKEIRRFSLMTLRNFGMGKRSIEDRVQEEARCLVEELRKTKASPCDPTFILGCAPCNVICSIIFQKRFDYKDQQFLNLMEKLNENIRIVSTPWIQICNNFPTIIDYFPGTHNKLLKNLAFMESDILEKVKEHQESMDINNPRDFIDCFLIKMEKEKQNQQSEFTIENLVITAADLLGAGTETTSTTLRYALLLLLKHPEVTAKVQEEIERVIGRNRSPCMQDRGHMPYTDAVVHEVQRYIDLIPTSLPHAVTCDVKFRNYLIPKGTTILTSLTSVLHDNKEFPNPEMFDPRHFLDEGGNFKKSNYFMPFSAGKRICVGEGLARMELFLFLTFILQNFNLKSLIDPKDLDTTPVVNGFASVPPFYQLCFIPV
# Nuclear receptor subfamily 1 group I member 2 (Rattus norvegicus), sequence (Q9R1A7 whole entry, looked up): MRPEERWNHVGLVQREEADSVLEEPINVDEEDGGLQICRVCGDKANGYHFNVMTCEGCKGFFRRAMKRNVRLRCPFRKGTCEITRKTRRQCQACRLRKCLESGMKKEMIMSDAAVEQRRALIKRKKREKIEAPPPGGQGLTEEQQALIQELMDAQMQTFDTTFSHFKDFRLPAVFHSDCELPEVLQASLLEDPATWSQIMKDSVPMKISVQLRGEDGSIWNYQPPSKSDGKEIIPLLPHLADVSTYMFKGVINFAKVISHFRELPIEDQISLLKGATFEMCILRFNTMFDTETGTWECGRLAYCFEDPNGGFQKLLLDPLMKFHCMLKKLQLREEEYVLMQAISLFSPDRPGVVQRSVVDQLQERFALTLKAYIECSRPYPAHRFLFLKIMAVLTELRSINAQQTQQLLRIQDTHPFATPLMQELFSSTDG
# Cytochrome P450 2C9 (Homo sapiens), sequence (P11712 whole entry, looked up): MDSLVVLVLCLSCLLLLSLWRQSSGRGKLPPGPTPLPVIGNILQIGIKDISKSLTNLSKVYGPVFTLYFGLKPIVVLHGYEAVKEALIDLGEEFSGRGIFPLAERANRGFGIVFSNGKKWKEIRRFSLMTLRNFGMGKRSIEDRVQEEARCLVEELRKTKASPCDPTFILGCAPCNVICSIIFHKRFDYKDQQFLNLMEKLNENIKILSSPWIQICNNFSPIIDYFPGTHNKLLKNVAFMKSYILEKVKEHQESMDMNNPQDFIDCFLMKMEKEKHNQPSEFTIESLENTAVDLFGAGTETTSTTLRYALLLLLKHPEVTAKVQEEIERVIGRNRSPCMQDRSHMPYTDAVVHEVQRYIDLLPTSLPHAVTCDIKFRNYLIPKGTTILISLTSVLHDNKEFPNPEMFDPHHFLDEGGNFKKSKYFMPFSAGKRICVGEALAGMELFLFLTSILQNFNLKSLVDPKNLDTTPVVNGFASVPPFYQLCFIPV
# Cytochrome P450 2D6 (Homo sapiens), sequence (P10635 whole entry, looked up): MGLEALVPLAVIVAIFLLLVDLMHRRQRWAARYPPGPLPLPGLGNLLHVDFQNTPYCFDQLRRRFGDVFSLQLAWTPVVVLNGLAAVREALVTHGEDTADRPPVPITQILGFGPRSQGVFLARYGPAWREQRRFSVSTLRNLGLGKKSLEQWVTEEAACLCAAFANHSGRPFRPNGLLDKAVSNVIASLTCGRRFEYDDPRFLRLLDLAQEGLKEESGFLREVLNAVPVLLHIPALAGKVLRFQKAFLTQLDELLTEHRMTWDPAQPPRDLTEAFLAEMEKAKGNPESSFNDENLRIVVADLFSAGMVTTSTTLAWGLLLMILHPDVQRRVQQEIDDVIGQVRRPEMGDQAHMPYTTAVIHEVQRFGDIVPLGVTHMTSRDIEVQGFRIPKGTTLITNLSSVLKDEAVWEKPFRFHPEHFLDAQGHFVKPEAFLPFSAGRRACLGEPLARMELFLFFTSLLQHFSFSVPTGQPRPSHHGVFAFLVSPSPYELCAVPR
# Nuclear receptor subfamily 1 group I member 2 (Homo sapiens), sequence (O75469 whole entry, looked up): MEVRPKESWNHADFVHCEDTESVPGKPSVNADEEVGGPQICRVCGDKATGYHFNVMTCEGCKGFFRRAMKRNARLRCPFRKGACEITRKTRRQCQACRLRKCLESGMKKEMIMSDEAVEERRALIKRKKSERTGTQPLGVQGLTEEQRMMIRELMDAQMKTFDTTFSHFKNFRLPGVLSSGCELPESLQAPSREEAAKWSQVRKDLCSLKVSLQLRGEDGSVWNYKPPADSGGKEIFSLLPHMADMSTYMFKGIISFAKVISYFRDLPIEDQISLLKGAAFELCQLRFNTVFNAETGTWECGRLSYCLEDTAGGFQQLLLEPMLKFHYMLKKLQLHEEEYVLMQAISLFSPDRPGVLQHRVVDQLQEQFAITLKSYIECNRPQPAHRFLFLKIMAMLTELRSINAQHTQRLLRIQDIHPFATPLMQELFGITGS
smiles,measurement,setting,value
C1CCC2=NCCCN2CC1,Potency,[1],inactive
same,outcome,[2],inactive
same,Potency,[3],inactive
CC[C@H]1OC(=O)[C@H](C)[C@@H](O[C@H]2C[C@@](C)(OC)[C@@H](O)[C@H](C)O2)[C@H](C)[C@@H](O[C@@H]2O[C@H](C)C[C@H](N(C)C)[C@H]2O)[C@](C)(OC)C[C@@H](C)C(=O)[C@H](C)[C@@H](O)[C@]1(C)O,Potency,[1],inactive
same,outcome,[2],inactive
same,Potency,[3],inactive
same,Potency,[4],inactive
same,max activation,[5],-0.482%
same,Potency,[6],inactive
same,Potency,[7],inactive
same,Potency,[8],inactive
same,Potency,[9],63.8 µM (active)
same,Potency,[10],inactive
Nc1c2c(nc3c1CCC3)CCCC2,Potency,[1],inactive
same,outcome,[2],inactive
same,Potency,[3],inactive
same,Potency,[4],inactive
same,max activation,[5],-1.69%
same,Potency,[6],inactive
same,Potency,[7],inactive
same,Potency,[8],8.71 µM (active)
same,Potency,[9],inactive
Cc1ccc(C(=O)Nc2ccc(S(=O)(=O)O)c3cc(S(=O)(=O)O)cc(S(=O)(=O)O)c23)cc1NC(=O)c1cccc(NC(=O)Nc2cccc(C(=O)Nc3cc(C(=O)Nc4ccc(S(=O)(=O)O)c5cc(S(=O)(=O)O)cc(S(=O)(=O)O)c45)ccc3C)c2)c1,Potency,[1],inactive
same,outcome,[2],inactive
same,Potency,[3],inactive
same,Potency,[4],inactive
same,max activation,[5],-1.36%
same,Potency,[6],inactive
same,Potency,[7],inactive
Cc1ncc(COP(=O)(O)O)c(C=O)c1O,Potency,[1],inactive
same,outcome,[2],inactive
same,Potency,[3],inactive
same,Potency,[4],inactive
same,max activation,[5],-2.51%
same,Potency,[6],inactive
same,Potency,[7],inactive
same,Potency,[8],inactive
same,Potency,[9],inactive
same,Potency,[10],inactive
O=C1NC(=O)C2CC=CCC12 (configuration not stated),Potency,[1],inactive
same,outcome,[2],inactive
same,Potency,[3],inactive
CC(C)NNC(=O)c1ccncc1,Potency,[1],inactive
same,outcome,[2],inactive
same,Potency,[3],inactive
same,Potency,[4],inactive
same,max activation,[5],-0.682%
same,Potency,[6],inactive
same,Potency,[7],inactive
CN1[C@@H]2CC[C@H]1CC(OC(=O)C(O)c1ccccc1)C2 (some centres not stated),Potency,[1],inactive
same,outcome,[2],inactive
same,Potency,[3],inactive
same,Potency,[4],inactive
same,max activation,[5],2.11% and -0.222%
same,Potency,[6],inactive
same,Potency,[7],inactive
same,Potency,[8],inactive
same,Potency,[9],inactive
CC(C)(C)C(=O)Oc1ccc(S(=O)(=O)Nc2ccccc2C(=O)NCC(=O)O)cc1,Potency,[1],inactive
same,outcome,[2],inactive
same,Potency,[3],inactive
same,Potency,[4],inactive
same,max activation,[5],-2.02%
same,Potency,[6],inactive
same,Potency,[7],inactive
same,Potency,[8],inactive
same,Potency,[9],inactive
CCNS(=O)(=O)c1ccc(C)cc1,Potency,[1],inactive
same,outcome,[2],inactive
same,Potency,[3],inactive
same,Potency,[4],inactive
O=C(O)Cc1csc(-c2ccc(Cl)cc2)n1,Potency,[1],inactive
same,outcome,[2],inactive
same,Potency,[3],inactive
same,Potency,[4],inactive
same,max activation,[5],-2.73%
same,Potency,[6],inactive
same,Potency,[7],inactive
same,Potency,[8],inactive
same,Potency,[9],inactive
same,Potency,[10],inactive
CC1=C(C/C=C(\C)CCC[C@H](C)CCC[C@H](C)CCCC(C)C)C(=O)c2ccccc2C1=O,Potency,[1],inactive
same,outcome,[2],inactive
same,Potency,[3],inactive
same,Potency,[4],inactive
same,max activation,[5],-2.63%
same,Potency,[6],11.2 µM (active)
same,Potency,[7],inactive
CCCCCC(C)N (configuration not stated),Potency,[1],inactive
same,outcome,[2],inactive
same,Potency,[3],inactive
same,Potency,[4],inactive
same,max activation,[5],-3.3%
same,Potency,[6],inactive
same,Potency,[7],inactive
same,Potency,[8],inactive
same,Potency,[9],inactive
same,Potency,[10],inactive
CC(=O)Nc1ccc(OCC(O)CNC(C)C)cc1 (configuration not stated),Potency,[1],inactive
same,outcome,[2],inactive
same,Potency,[3],inactive
same,Potency,[4],inactive
same,max activation,[5],0.433%
same,Potency,[6],inactive
same,Potency,[7],inactive
same,Potency,[8],inactive
COc1cccc(OC)c1C(=O)N[C@@H]1C(=O)N2[C@@H]1SC(C)(C)[C@@H]2C(=O)O,Potency,[1],inactive
same,outcome,[2],inactive
same,Potency,[3],inactive
same,Potency,[4],inactive
same,max activation,[5],-1.79%
same,Potency,[6],inactive
same,Potency,[7],inactive
same,Potency,[8],inactive
same,Potency,[9],inactive
same,Potency,[10],inactive
Cc1ccnc(NS(=O)(=O)c2ccc(N)cc2)n1,Potency,[1],inactive
same,outcome,[2],inactive
same,Potency,[3],inactive
same,Potency,[4],inactive
same,max activation,[5],-0.793%
same,Potency,[6],inactive
same,Potency,[7],inactive
same,Potency,[8],inactive
same,Potency,[9],inactive
same,Potency,[10],inactive
Cc1c(N)c(=O)n(-c2ccccc2)n1C,Potency,[1],inactive
same,outcome,[2],inactive
CC(C)C[C@@H](N)C(=O)O,"activity change, negative = cytotoxicity",[1],-2.25% [at 19 µM]
same,caspase-3/7 activation,[2],-0.0944% [at 19 µM]
CC(=O)Oc1cccc(C)c1,Potency,[1],inactive
same,outcome,[2],inactive
same,Potency,[3],inactive
same,Potency,[4],inactive
same,max activation,[5],-3.04%
same,Potency,[6],inactive
same,Potency,[7],inactive
same,Potency,[8],inactive
C[N+]1(C)CCCC(OC(=O)C(O)(c2ccccc2)c2ccccc2)C1 (configuration not stated),Potency,[1],inactive
same,outcome,[2],inactive
same,Potency,[3],inactive
same,Potency,[4],inactive
same,max activation,[5],-3.64%
same,Potency,[6],inactive
same,Potency,[7],inactive
same,Potency,[8],4.9 µM (active)
same,Potency,[9],inactive
same,Potency,[10],inactive
CC(=O)N1C[C@H](O)C[C@H]1C(=O)O,Potency,[1],inactive
same,outcome,[2],inactive
same,Potency,[3],inactive
same,Potency,[4],inactive
same,max activation,[5],-1.61%
same,Potency,[6],inactive
same,Potency,[7],inactive
same,Potency,[8],inactive
same,Potency,[9],inactive
same,Potency,[10],inactive
CCCCCCCCCCOc1cc2c(=O)c(C(=O)OCC)c[nH]c2cc1OCC,"activity change, negative = cytotoxicity",[1],0.813% [at 8.39 µM]
same,caspase-3/7 activation,[2],1.97% [at 8.39 µM]
same,"activity change, negative = cytotoxicity",[3],2.55% [at 8.39 µM]
same,activation,[4],-4.21% [at 8.39 µM]
same,max activation,[5],-1.23%
same,Potency,[6],inactive
same,Potency,[7],inactive
same,"activity change, negative = inhibition",[8],-50% [at 10.5 µM]
same,"activity change, negative = inhibition",[9],52.8% [at 10.5 µM]
same,"activity change, negative = inhibition",[10],6.88% [at 10.5 µM]
[O-][n+]1cccc(CO)c1,Potency,[1],inactive
same,outcome,[2],inactive
same,Potency,[3],inactive
same,Potency,[4],inactive
same,max activation,[5],-1.15%
same,Potency,[6],inactive
same,Potency,[7],inactive
same,Potency,[8],inactive
same,Potency,[9],inactive
same,Potency,[10],inactive
NC(=O)NC1N=C([O][Al])NC1=O (configuration not stated),Potency,[1],inactive
same,outcome,[2],inactive
same,Potency,[3],inactive
same,Potency,[4],inactive
